# In PubChem BioAssay AID1220 (Sanford-Burnham Center for Chemical Genomics, 2008):
# Hit rate of the full screen: of about 190,000 compounds, about 1,300 (0.68%) were called active. No stated cut-off is given here; in the data, active means inhibition above about 50%; inactive means the rest. What follows is part of a selection rich in actives, with near analogues and random picks from the rest.
# Target: Mannose-6-phosphate isomerase (Homo sapiens) (UniProt P34949)
# Test: MPI inhibition at elevated mannose 6-phosphate – biochemical, fluorescence intensity, high mannose 6-phosphate, primary screen (AID 1220)
# Details: recombinant PMI enzyme, coupled fluorescence intensity; at 20 µM; stronger effect = higher value
# Sequence of Mannose-6-phosphate isomerase (Homo sapiens) (P34949 whole entry, looked up): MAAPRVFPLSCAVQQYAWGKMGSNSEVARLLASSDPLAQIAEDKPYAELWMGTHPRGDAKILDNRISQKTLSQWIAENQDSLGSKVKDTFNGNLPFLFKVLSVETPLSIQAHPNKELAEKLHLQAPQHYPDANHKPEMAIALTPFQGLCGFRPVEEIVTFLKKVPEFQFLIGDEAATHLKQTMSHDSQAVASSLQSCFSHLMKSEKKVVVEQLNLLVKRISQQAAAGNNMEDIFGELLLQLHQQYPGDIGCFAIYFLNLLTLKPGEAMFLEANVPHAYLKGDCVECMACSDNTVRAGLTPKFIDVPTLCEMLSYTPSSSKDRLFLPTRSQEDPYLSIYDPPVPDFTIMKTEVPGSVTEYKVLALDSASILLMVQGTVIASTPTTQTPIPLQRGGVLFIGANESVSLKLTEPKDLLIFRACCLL
row,SMILES,inhibition
1,COc1ccc(-n2nc3c(N)n[nH]c3cc2=O)cc1,-97.5% (inactive)
2,CN1CCN(S(=O)(=O)c2ccc3c(c2)OCCO3)CC1,-4.9% (inactive)
3,COc1cc(C(=O)O/N=C2/C=CC(=O)C(C)=C2C)cc(OC)c1OC,66% (active)
4,Cc1ccc(S(=O)OCC(=O)Nc2cc(Cl)ccc2N2CCOCC2)cc1 (stereo not drawn),52% (active)
5,Cc1ccc(S(=O)(=O)c2c(N)n(CCC(C)C)c3nc4ccccc4nc23)cc1,1.8% (inactive)
6,O=C(NCCN1CCOCC1)c1cc2cc(Br)ccc2oc1=O,9.2% (inactive)
7,O=C(Cc1csc(N2CCOCC2)n1)N/N=C/c1ccc(Cl)cc1Cl,4.5% (inactive)
8,Cc1c(NC(=O)CN2CCN(c3ccccc3)CC2)c(=O)n(-c2ccccc2)n1C,-8.2% (inactive)
9,Cc1sc2nc3c(SC(C)C(=O)O)cc(C(=O)c4ccccc4O)cn3c(=O)c2c1C (stereo not drawn),69% (active)
10,CCNc1ccc(C(=O)OCC)cc1NC(=O)c1cccc(N(C)C)c1,6.9% (inactive)
11,CCCCOC(=O)c1ccc(Nc2ccc([N+](=O)[O-])cn2)cc1,-10.3% (inactive)
12,CC(=O)Nc1cccc(NC(=S)Nc2ccc(F)cc2F)c1,55.8% (active)
13,O=C(O)C1=C[C@@H](c2ccc3c(c2)OCO3)C[C@@H](OCc2ccc(CO)cc2)O1,4.3% (inactive)
14,COc1ccc2c(C)c(Cc3ccccc3)c(=O)oc2c1OC,0.1% (inactive)
15,O=C(O)c1ccccc1/C=N/Nc1nc(N2CCCCC2)nc(N2CCCCC2)n1,-0.2% (inactive)
16,O=C(CN1CCN(Cc2ccccc2)CC1)N1CCCc2c1c(=O)oc1ccc(O)cc21,3.1% (inactive)
17,O=S1(=O)Nc2c(ccc3cccnc23)-c2ccccc21,69.5% (active)
18,CC(C)C(=O)NC(NC(=O)C(C)C)c1ccc([N+](=O)[O-])cc1,-13.1% (inactive)
19,O=[N+]([O-])c1ccc(N2CCN(CCO)CC2)c2ncccc12,65% (active)
20,CC1CC(C)CN(CCCNC(=O)c2csc3c2CCCC3)C1 (stereo not drawn),8.3% (inactive)
21,CCCc1ccc(O)c(N=Cc2cc(Br)cc(OCC)c2O)c1,53.1% (active)
22,Cc1cc2cc(CCNC(=O)c3cccc([N+](=O)[O-])c3)c(=O)[nH]c2cc1C,-2.2% (inactive)
23,O=C(NCc1ccccc1)C1=C[C@@H](c2csc3ccccc23)C[C@@H](OCCCCO)O1,53.8% (active)
24,CCn1c(SCc2nc3sc(C(=O)O)c(C)c3c(=O)[nH]2)nnc1-c1ccc(Cl)cc1,-1% (inactive)
25,Cc1ccc(/C=N\NC(=O)C2COc3cc4ccccc4cc3O2)o1 (stereo not drawn),0.7% (inactive)

row,SMILES,inhibition
1,N#CCSc1nnc(C2CCCCC2)n1-c1ccccc1,11.9% (inactive)
2,CC(CCn1cccn1)NC(=O)c1cc(COc2ccc(F)cc2F)on1 (stereo not drawn),7.7% (inactive)
3,O=C(O)CC1SC(=O)N(Cc2ccccc2)C1=O (stereo not drawn),8.1% (inactive)
4,CCC(=O)N(C1=C(NC)C(=O)c2ccccc2C1=O)C(C)C,62.3% (active)
5,N#Cc1c(Nc2cccc(F)c2)sc2c(O)cc(=O)[nH]c12,55.8% (active)
6,COC(=O)C1=C(C)OC(N)=C(C#N)C1c1ccccc1 (stereo not drawn),-8.8% (inactive)
7,Cc1ccc(-n2nc3ccc(NC(=O)C(C)C)cc3n2)cc1,13.3% (inactive)
8,CCOCCCN1CN(Cc2ccccc2)CNC1=S,-6.2% (inactive)
9,O=C1CCCC2=C1C(c1cccc(O)c1)c1c(ccc3ncccc13)N2 (stereo not drawn),35.4% (inactive)
10,CN1CCc2cc3c(c4c2[C@H]1[C@H](O)c1ccccc1-4)OCO3,16.9% (inactive)
11,O=C(Cn1cnc2c(nnn2Cc2ccc(F)cc2)c1=O)NCc1ccc(F)cc1,-6.8% (inactive)
12,CCN1C/C(=C/c2ccc(OC)c(O)c2)C(=O)/C(=C/c2ccc(OC)c(O)c2)C1,36.6% (inactive)
13,O=C(CNc1ccccc1)NNC1=NCCC1,14.8% (inactive)
14,C=CCNC(=O)c1ccc2c(c1)nnn2C,3.7% (inactive)
15,COc1ccc(S(=O)(=O)N2CCc3ccccc32)cc1NC(C)=O,1.8% (inactive)
16,Cc1ccc(C)c(N2CCN(C(=S)Nc3ccc4nc(N5CCOCC5)cc(C)c4c3)CC2)c1,58.5% (active)
17,CCOC(=O)c1cnc2c(C#N)c(C)nn2c1-c1ccccc1,3.5% (inactive)
18,CN(C)C(=S)SCC(=O)NCc1ccc(F)cc1,10.8% (inactive)
19,Cc1ccc(S(=O)(=O)NCc2nc3ccccc3[nH]2)cc1,5% (inactive)
20,COc1ccc(N2CCC(CNC(=S)Nc3cccc(OC)c3)C2)cc1 (stereo not drawn),45.4% (inactive)
21,O=C1c2cccc3c(O)ccc(c23)C(=O)N1Cc1ccccc1,7.6% (inactive)
22,Fc1ccc(CNC(=S)NC2CCCCC2)cc1,8.4% (inactive)
23,CCN(CC)c1ccc(/C=N/NC(=O)c2c[nH]c3ccccc23)cc1,21.6% (inactive)
24,COc1ccc(N(CC(=O)NCc2ccco2)S(=O)(=O)c2ccc(C)cc2)cc1,14.7% (inactive)
25,COc1ccc([C@H](C)NC[C@H](O)c2ccc(O)c(NC=O)c2)cc1,10.4% (inactive)

row,SMILES,inhibition
1,COc1ccc(S(=O)(=O)N=C2C=C(C)C(=O)C(C)=C2)cc1,61.5% (active)
2,Cc1ccc(CC2CC(=O)N(c3ccncc3)C2=O)cc1 (stereo not drawn),1.2% (inactive)
3,Cc1[nH][nH]c(=O)c1C(c1c(C)[nH][nH]c1=O)c1cn(Cc2ccccc2Cl)c2ccccc12,50.3% (active)
4,COc1ccc(C(=O)Nc2nc3ccc(S(C)(=O)=O)cc3s2)cc1OC,7.7% (inactive)
5,C[n+]1ccc(/C=C/c2ccccc2O)c2ccccc21,12.7% (inactive)
6,CCn1c(C)cc(C=C2C(=O)c3ccccc3C2=O)c1C,20.2% (inactive)
7,O=C(c1ccc(C(=O)N2CCOCC2)s1)N1CCOCC1,-3.8% (inactive)
8,Cc1ccc(C2C(C#N)=C(N)Oc3cc4c(cc32)OCO4)cc1 (stereo not drawn),0.5% (inactive)
9,NC(N)=N/N=C/c1ccc(OCc2ccccc2)cc1,1.2% (inactive)
10,N#Cc1ccccc1S(=O)(=O)N1CCN(CC(O)c2ccccc2)CC1 (stereo not drawn),-12.7% (inactive)
11,CC(=O)NC(=S)Nc1sc2c(c1C(N)=O)CCC(C)C2 (stereo not drawn),-3% (inactive)
12,O=C(CSc1nnc(-c2cccs2)n1-c1ccccc1)NCC1CCCO1 (stereo not drawn),5.8% (inactive)
13,CC(C)=CCCC1=CCC(/C=N/NC(N)=O)C(C)C1 (stereo not drawn),-36.5% (inactive)
14,CC1CCN(c2cc(N(C)CCO)c([N+](=O)[O-])c3nonc23)CC1,50.7% (active)
15,Cc1nc([N+](=O)[O-])c(C(=O)OCc2ccccc2Br)n1C,-9.7% (inactive)
16,CC(C)CCNC(=O)C(c1ccc(O)cc1)N(C(=O)C1COc2ccccc2O1)c1cccc(O)c1 (stereo not drawn),60.7% (active)
17,CC1OC(OCC2OC(Oc3c(-c4ccc(O)cc4)oc4cc(O)cc(O)c4c3=O)C(O)C(O)C2O)C(O)C(O)C1O (stereo not drawn),16.6% (inactive)
18,CC(=O)OCCNc1cc(SCc2ccco2)c2nonc2c1[N+](=O)[O-],45.7% (inactive)
19,Fc1ccc(COc2cccc(CNCc3ccncc3)c2)cc1,-15.5% (inactive)
20,O=[N+]([O-])c1ccc(O)c2ncccc12,9% (inactive)
21,N#Cc1cnc2c(-c3ccccc3)c(-c3ccccc3)nn2c1N,15.3% (inactive)
22,Cc1ccc(N=Cc2cc3c(cc2O)OC(N)=C(C#N)C3c2ccccc2)cc1 (stereo not drawn),10.5% (inactive)
23,O=c1[nH]cnc2ccsc12,-6% (inactive)
24,Cc1c(Cl)cccc1NC(=S)Nc1ccccn1,3.2% (inactive)
25,COc1cccc(C2=NOC(C(=O)NC3CCCCC3)C2)c1 (stereo not drawn),53.2% (active)

row,SMILES,inhibition
1,COc1ccc(C)cc1-n1c(SCC(=O)Nc2cc(C)on2)nc2ccccc2c1=O,10.8% (inactive)
2,O=C(Nc1ccccc1)C1=C[C@H](c2ccccc2)C[C@H](OCc2ccc(CO)cc2)O1,8.7% (inactive)
3,Cc1ncc(S(=O)(=O)c2ccccc2)c(-c2ccccc2)n1,-4.6% (inactive)
4,CC(=O)Nc1ccc(S(=O)(=O)Nc2nc3ccccc3nc2N2CCCCCC2)cc1,2.2% (inactive)
5,CCOc1cc(NC(=S)Nc2ccccc2)c(OCC)cc1NC(=O)c1ccccc1,7.3% (inactive)
6,Cc1ccc(S(=O)(=O)ON=C2CCN(S(=O)(=O)c3ccccc3)CC2)cc1,-1% (inactive)
7,Cc1[nH]c2ccccc2c1/C=N/n1cnnc1,-4.2% (inactive)
8,COc1ccccc1/C=N/Nc1nncc2ccccc12,-1.9% (inactive)
9,Cc1ccc(N/C=C2\CCCCC2=O)c(C)c1,-0.6% (inactive)
10,CN(Cc1ccccc1)CC(O)COc1ccc(CNCCc2ccncc2)cc1 (stereo not drawn),-5.6% (inactive)
11,CC1CC1C(=O)OCC(=O)NCc1ccc(Cl)cc1Cl (stereo not drawn),-7.7% (inactive)
12,CCOP(=O)(CC(C(C)=O)C(O)c1ccccc1)OCC (stereo not drawn),11.7% (inactive)
13,CCOC(=O)CSc1nc(C)c2cc(C)c(C)cc2n1,1.6% (inactive)
14,CCOC(=O)N1CCC(NC(=O)c2ccc3c(c2)N(Cc2ccccc2)CCS3)CC1,13.2% (inactive)
15,COc1cc(Cl)c(C)cc1NC(=O)CSc1nnc(CCC(=O)O)c(=O)[nH]1,6.6% (inactive)
16,Cc1cc(-c2ccccc2)nc(N(C)N)c1S(C)(=O)=O,-2.2% (inactive)
17,O=C(O)CCNS(=O)(=O)c1ccccc1Br,-4% (inactive)
18,Cc1ccc(-n2c(=O)c3ccccc3n(CC(=O)NCc3ccco3)c2=O)cc1,-5.8% (inactive)
19,CC1CCC(C(C)C)C(OP(=O)(c2ccc(N(C)C)cc2)C(O)c2cccnc2)C1 (stereo not drawn),-4.5% (inactive)
20,COc1cc2c(cc1OC)CN(C1CC(=O)N(c3c(C)cccc3C)C1=O)CC2 (stereo not drawn),2.1% (inactive)
21,OC(COCc1ccc(Cl)cc1)CN1CCN(CC(O)COCc2ccc(Cl)cc2)CC1 (stereo not drawn),-11.7% (inactive)
22,CCOc1ccc(-c2csc(NC(=O)CSC3=NC(=O)CN3C(C)=O)n2)c2ccccc12,14.8% (inactive)
23,C=CCOc1c(Cl)cc(CNc2ccc(N(C)C)cc2)cc1OC,54% (active)
